Assay [1] relates to Wnt5a (protein binding on small-molecule microarray). As to the kind of experiment: small molecules binding Wnt5a protein – biophysical, small-molecule microarray, 635/667 nm fluorescence, primary screen (AID 1142).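 Further: fluorescence read at 667 nm with signal to noise per printed feature.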 As to conditions: 635 nm fluorescence, higher = more signal.
Assay [2] in a line: ATP-based viability of Huh7 replicon cells – cell-based, CellTiter-Glo luminescence, basal, 48 h, cytotoxicity control for HCV replication inhibitor project, primary screen (AID 1143).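 Further: Huh7 hepatoma cells carrying a hepatitis C replication reporter with no stimulus; test concentration not given here.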 As to conditions: higher = more signal, called active from +8 up or from −8 down. On the technique in general: Replicon systems follow genome replication, usually without infectious particles.
A short description of assay [3]: Pseudomonas biofilm growth suppression – PAO1 strain, BacTiter-Glo luminescence, LB-PBS, primary screen (AID 1144). The note with it: P. aeruginosa PAO1 biofilm, 12 h, higher = more signal.
Assay [4] in a line: basal CRE-LacZ reporter activity in PC12 – cell-based, unstimulated, primary screen (AID 1145). The note with it: no forskolin, luminescence, 4.5 h, higher = more signal, called active from +8 up or from −8 down.
Assay [5] in a line: forskolin-driven CRE-LacZ activity in PC12 – cell-based, CRE-LacZ reporter, forskolin-stimulated, primary screen (AID 1146).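 Further: PC12 cells with 6xCRE LacZ reporter stimulated by forskolin 10 µM; beta-galactosidase reporter signal reflecting CREB driven transcription.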 As to conditions: luminescence, 4.5 h, higher = more signal, called active from +8 up or from −8 down.
Assay [6] deals with Streptavidin (Streptomyces avidinii) (UniProt P22629). As to the kind of experiment: compounds binding control protein streptavidin – biophysical, small-molecule microarray, 635/667 nm fluorescence, artefact control for SMM compound annotation, primary screen (AID 1147).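 Further: signal reflects streptavidin binding to arrayed compounds as a control protein.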 As to conditions: higher = more signal.
Chain of Streptavidin (Streptomyces avidinii) (P22629 whole entry, looked up): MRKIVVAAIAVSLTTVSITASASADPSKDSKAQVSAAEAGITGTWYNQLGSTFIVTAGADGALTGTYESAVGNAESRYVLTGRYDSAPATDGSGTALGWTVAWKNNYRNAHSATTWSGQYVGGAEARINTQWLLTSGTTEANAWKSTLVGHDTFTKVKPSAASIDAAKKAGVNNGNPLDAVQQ
A short description of assay [7]: probe aInhba binding on compound microarray – biochemical, small-molecule microarray, 635/667 nm fluorescence, primary screen (AID 1148).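 Further: score merges 667nm spot fluorescence with signal-to-noise for antibody binding to printed compounds.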 As to conditions: higher = more signal.
Assay [8] deals with Torsin-1A (Homo sapiens) (UniProt O14656). The experiment in a line: TOR1A wild-type binding on microarray – cell lysate, small-molecule microarray, lysate, 635/667 nm, primary screen (AID 1149). The note with it: COS7 hTOR1A-WT lysate, 635 nm fluorescence, higher = more signal.
Chain of Torsin-1A (Homo sapiens) (O14656 whole entry, looked up): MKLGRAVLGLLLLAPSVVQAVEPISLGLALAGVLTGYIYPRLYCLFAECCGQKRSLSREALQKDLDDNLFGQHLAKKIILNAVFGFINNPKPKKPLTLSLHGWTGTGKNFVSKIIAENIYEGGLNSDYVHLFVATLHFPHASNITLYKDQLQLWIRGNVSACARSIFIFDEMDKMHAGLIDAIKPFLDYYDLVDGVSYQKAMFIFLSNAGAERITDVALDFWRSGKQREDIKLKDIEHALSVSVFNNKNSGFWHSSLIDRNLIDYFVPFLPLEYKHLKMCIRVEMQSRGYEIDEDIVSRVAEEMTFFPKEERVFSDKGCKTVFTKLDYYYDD
Assay [9] has the same target. The experiment in a line: torsin A mutant lysate binding on microarrays – cell lysate, small-molecule microarray, COS7 lysate, 635/667 nm fluorescence, primary screen (AID 1150).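 Further: score pools 667 nm emission and signal to noise measuring lysate protein binding.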 The note with it: COS7 hTOR1A mutant lysate, 635 nm fluorescence, higher = more signal.
In assay [10] the test system is Sonic hedgehog protein (Shh). The experiment in a line: Sonic hedgehog microarray binding compounds – biochemical, small-molecule microarray, 635/667 nm fluorescence, primary screen (AID 1151).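 Further: Shh protein binding to compounds spotted on small-molecule microarray slides; score combines spot fluorescence intensity with signal-to-noise across triplicate slides.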 The note with it: 635 nm fluorescence, higher = more signal.
The nature of assay [11]: optical density shifts of acrAB sulA E. coli – strain DRC41, OD650, 48 h, E. coli filamentation inducer project, primary screen (AID 1152).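 Further: E. coli MC1000 strain DRC41 lacking acrAB efflux pump and sulA.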 The note with it: higher = more signal, called active from +8 up or from −8 down.
Assay [12] is described as follows: probe aLefty1 binding on compound microarray – biochemical, small-molecule microarray, 635/667 nm fluorescence, primary screen (AID 1153).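 Further: score merges spot fluorescence with signal-to-noise ratio from the scanned slide images.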 The note with it: higher = more signal.
Assay [13] in a line: plasmodial surface anion channel blockers, osmotic lysis – cell-based, P. falciparum Indochina, OD700, 1 h, primary screen (AID 1154). As to conditions: P. falciparum Indochina infected RBC osmotic lysis, higher = more signal, called active from +8 up or from −8 down.
Assay [14] is described as follows: plasmodial surface anion channel blockers, osmotic lysis – cell-based, P. falciparum Indochina, OD700, 2 h, primary screen (AID 1155).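 Further: lysis reports solute entry through the parasite surface anion channel PSAC.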 As to conditions: P. falciparum Indochina infected erythrocytes, higher = more signal, called active from +8 up or from −8 down.
The nature of assay [15]: changes in parasitized red cell lysis, either direction – P. falciparum Indochina, OD700, 3 h, PSAC antagonist project, primary screen (AID 1156). As to conditions: P. falciparum-infected erythrocytes, osmotic lysis, higher = more signal, called active from +8 up or from −8 down.
A short description of assay [16]: plasmodial surface anion channel blockers, osmotic lysis – cell-based, P. falciparum Indochina, OD700, 18 h, primary screen (AID 1157). As to conditions: P. falciparum Indochina infected erythrocytes, osmotic lysis OD700, 18 h; higher = more signal, called active from +8 up or from −8 down.
Assay [17] is described as follows: S6 kinase pathway phospho-S6 level changes – cell-based, A549, cytoblot, luminescence, serum-stimulated, primary screen (AID 1158).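 Further: serum-stimulated A549 lung adenocarcinoma cells; signal is phosphorylated S6 detected by cytoblot immunostaining with HRP secondary.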 As to conditions: 5 h, higher = more signal.
The target in assay [18] is NADPH oxidase 2 (Homo sapiens) (UniProt P04839). The experiment in a line: compounds shifting NOX2 Amplex Red fluorescence – cell-based, HEK293-NOX2, PMA-stimulated, NOX inhibitor project, primary screen (AID 1159). Further: test concentration not given here. The note with it: 45 min, higher = more signal, called active from +8 up or from −8 down.
Chain of NADPH oxidase 2 (Homo sapiens) (P04839 whole entry, looked up): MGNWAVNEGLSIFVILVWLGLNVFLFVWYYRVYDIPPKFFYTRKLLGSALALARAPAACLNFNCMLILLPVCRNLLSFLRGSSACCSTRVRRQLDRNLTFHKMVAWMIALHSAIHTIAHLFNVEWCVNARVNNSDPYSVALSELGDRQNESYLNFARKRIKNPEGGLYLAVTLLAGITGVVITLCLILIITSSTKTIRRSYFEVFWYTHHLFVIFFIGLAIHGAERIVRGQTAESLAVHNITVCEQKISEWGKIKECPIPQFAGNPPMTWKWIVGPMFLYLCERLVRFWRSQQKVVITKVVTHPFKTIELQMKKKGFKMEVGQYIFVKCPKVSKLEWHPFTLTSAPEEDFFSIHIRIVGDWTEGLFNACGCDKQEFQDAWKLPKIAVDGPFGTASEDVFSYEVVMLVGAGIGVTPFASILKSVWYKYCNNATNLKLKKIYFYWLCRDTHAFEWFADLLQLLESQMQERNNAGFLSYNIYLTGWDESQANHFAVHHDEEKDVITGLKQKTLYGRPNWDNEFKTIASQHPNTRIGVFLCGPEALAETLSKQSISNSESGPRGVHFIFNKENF
Assay [19] concerns the target NADPH oxidase 4 (Homo sapiens) (UniProt Q9NPH5). As to the kind of experiment: compounds shifting NOX4 Amplex Red fluorescence – cell-based, HEK293-NOX4, tetracycline-induced, NOX inhibitor project, primary screen (AID 1160). As to conditions: HEK293-NOX4, Amplex Red H2O2 fluorescence, 45 min; higher = more signal, called active from +8 up or from −8 down.
The target of assay [20] is NADPH oxidase 5 (Homo sapiens) (UniProt Q96PH1). As to the kind of experiment: compounds shifting NOX5 Amplex Red fluorescence – cell-based, HEK293-NOX5, NOX inhibitor project, primary screen (AID 1161). As to conditions: HEK293-NOX5, ionomycin, 45 min, higher = more signal.
Chain of NADPH oxidase 5 (Homo sapiens) (Q96PH1 whole entry, looked up): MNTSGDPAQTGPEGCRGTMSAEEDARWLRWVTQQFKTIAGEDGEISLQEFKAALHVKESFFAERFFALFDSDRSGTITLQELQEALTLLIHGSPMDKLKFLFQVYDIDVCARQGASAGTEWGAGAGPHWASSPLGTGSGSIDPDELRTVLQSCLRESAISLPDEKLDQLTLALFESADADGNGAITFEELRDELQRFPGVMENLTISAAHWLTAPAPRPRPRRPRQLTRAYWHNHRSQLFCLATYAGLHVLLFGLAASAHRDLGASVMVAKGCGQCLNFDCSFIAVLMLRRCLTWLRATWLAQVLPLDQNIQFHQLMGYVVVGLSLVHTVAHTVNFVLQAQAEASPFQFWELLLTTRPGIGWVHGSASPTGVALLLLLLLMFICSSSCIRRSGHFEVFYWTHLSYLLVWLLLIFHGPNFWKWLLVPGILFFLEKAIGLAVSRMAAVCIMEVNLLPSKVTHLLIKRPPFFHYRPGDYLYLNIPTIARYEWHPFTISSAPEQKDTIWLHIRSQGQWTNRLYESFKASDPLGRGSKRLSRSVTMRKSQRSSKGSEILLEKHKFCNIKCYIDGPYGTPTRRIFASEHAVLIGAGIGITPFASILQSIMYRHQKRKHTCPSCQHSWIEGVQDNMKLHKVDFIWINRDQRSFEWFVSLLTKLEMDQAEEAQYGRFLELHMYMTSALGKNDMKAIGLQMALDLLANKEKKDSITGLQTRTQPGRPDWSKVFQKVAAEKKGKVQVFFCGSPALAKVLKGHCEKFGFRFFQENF

Activity calls are given as the source filed them. Unless noted, how the calls were made is not given here.

Chain of NADPH oxidase 4 (Homo sapiens) (Q9NPH5 whole entry, looked up): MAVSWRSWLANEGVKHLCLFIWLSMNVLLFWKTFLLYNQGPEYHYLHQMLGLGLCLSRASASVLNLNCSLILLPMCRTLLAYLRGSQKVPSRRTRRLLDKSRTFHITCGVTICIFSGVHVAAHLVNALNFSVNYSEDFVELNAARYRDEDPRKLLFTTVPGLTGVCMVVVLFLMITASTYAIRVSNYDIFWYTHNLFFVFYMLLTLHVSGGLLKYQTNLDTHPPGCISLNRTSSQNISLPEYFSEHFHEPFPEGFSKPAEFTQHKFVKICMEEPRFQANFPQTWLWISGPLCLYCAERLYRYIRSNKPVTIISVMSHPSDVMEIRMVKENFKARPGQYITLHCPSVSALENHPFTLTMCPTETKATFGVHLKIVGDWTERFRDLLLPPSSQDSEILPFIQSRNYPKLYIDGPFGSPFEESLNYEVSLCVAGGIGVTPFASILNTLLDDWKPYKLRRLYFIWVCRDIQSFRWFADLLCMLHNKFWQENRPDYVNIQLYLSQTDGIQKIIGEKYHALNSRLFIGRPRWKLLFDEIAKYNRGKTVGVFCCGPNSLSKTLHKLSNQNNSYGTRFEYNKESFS

Regarding `CC(CCN1CCCc2nc(C)c(C)cc21)=NOC[C@@H](C)[C@H](OCc1ccccc1)C(C)C`, the composite z-score in assay [1] is -0.257; in assay [6], -0.983; in [7], -0.101; in assay [8], -0.469; in [9], -0.931; in [10] it was 0.0185. The molecule also yielded a composite z-score in assay [12] of -0.147. For the same molecule, the z-score in assay [2] is -1.01 (inactive); in assay [3] it was -0.47 (inactive); in assay [4], -1.14 (inactive); in [5], -0.186 (inactive); in assay [11] it was 0.259 (inactive); in assay [13] it was 1.25 (inactive). For the same molecule, the z-score was -1.75 (inactive) in assay [14]; -0.167 (inactive) in [15]; -1.84 (inactive) in [16]; 2 in assay [17]; -2.43 (inactive) in assay [18]; -1.68 (inactive) in [19]. The z-score in [20] was -1.12.

Turning to `CCOC(=O)[C@H](Cc1ccccc1)NC(=O)CCC1CC(OC(=O)NCc2ccc3c(c2)OCO3)CC2(CCCC(COC(=O)NCCOC)O2)O1` (stereo not given in full), the composite z-score in assay [1] was 0.274; in assay [6], 0.91; in [7], -0.016; in assay [8], 0.351; in [9], 0.291; in assay [10] it was 1.91. In assay [12], the composite z-score is -0.0428. In addition, the z-score in assay [2] is -3.06 (inactive); in assay [3], -0.212 (inactive); in [4] it was -0.256 (inactive); in assay [5], 0.59 (inactive); in assay [11], -0.11 (inactive); in assay [13], -1.89 (inactive). For the same molecule, the z-score was -1.39 (inactive) in [14]; 0.61 (inactive) in assay [15]; -1.67 (inactive) in assay [16]; 2.53 in assay [17]; 0.195 (inactive) in [18]; -0.931 (inactive) in assay [19]. In addition, the z-score in [20] is -2.16.

With `CC(C)CON=C1C[C@@H](O)[C@@H](O)[C@@H]2[C@@H]3C(=O)N(Cc4ccccc4)C(=O)[C@@H]3CC[C@H]12`, the composite z-score is 0.0659 in assay [1]; -0.682 in assay [6]; -0.212 in assay [7]; 0.0783 in assay [8]; 0.208 in assay [9]; 0.503 in [10]. Moreover, in [12], the composite z-score was -0.249. The z-score in assay [2] was -1.75 (inactive); in assay [3] it was -1.46 (inactive); in [4], -0.0223 (inactive); in [5], 0.627 (inactive); in assay [11], -1.41 (inactive); in assay [13], 1.12 (inactive). The z-score in assay [14] is -1.19 (inactive); in assay [15], 0.99 (inactive); in assay [16], -1.6 (inactive); in assay [17], 0.0105; in assay [18], 1.48 (inactive); in assay [19] it was 0.209 (inactive). Also, in assay [20], the z-score came to 0.588.

For the molecule `CCc1cc2c(nc1CC)CCN(CCC(C)=NOCC[C@@H]1C=C[C@H](OC(C)=O)[C@@H](COC(C)=O)O1)C2`, the composite z-score came to 0.257 in assay [1]; 1.78 in assay [6]; 0.127 in assay [7]; 2.66 in [8]; 1.66 in [9]; 1.32 in assay [10]. Also, the composite z-score in [12] was determined as 0.245. The z-score in [2] is 0.0095 (inactive); in [3] it was -0.0152 (inactive); in [4] it was 3.88 (inactive); in assay [5] it was 0.329 (inactive); in [11], -0.842 (inactive); in [13], 1.86 (inactive). In addition, the z-score is 0.724 (inactive) in assay [14]; 0.77 (inactive) in [15]; 0.269 (inactive) in [16]; -1.04 in [17]; -0.572 (inactive) in [18]; 0.615 (inactive) in [19]. Besides, the z-score in [20] amounted to 1.65.

Take `C[C@@H]1CC[C@H]2C(=O)O[C@@H](CN=[N+]=[N-])CN2[C@H]1c1ccc(Br)cc1`: the composite z-score was -0.0229 in assay [1]; 0.414 in assay [6]; -0.179 in [7]; 0.48 in [8]; 0.581 in [9]; 0.888 in [10]. The molecule further showed a composite z-score in assay [12] of -0.35. In addition, the z-score in assay [2] is -3.67 (inactive); in assay [3] it was -0.608 (inactive); in assay [4], 3.37 (inactive); in [5], -0.833 (inactive); in [11], -2.31 (inactive); in assay [13] it was 25.4 (active). Besides, the z-score in [14] was 8.11 (active); in [15], 1.59 (inactive); in assay [16] it was 2.16 (inactive); in assay [17], 0.476; in assay [18], -3.99 (inactive); in [19] it was -3.91 (inactive). Further, in [20], the z-score was -0.668.

The values above are taken from PubChem BioAssay.
